An excerpt weighted towards active compounds, which were near 3.5% of everything screened.
FBW7 activator – activators of human E3 ligase FBW7. AID 1259310. 650,000 compounds, 0.13% hits. normalized activity (activation), % at 26.1 µM. AlphaScreen FBW7–phospho-cyclin E peptide binding, activator screen. Q969H0; in the data active = normalized activity above about 1.9%;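 note: purified mutant Fbw7 with reduced substrate affinity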
TEAD-YAP block – TEAD-YAP interaction inhibition; inhibition, % at 9.12 µM; HEK-TIYL cells, TEAD-Gal4/YAP UAS-luciferase luminescence; 640,000 compounds, 1.4% hits; in the data active = inhibition above about 32%;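 note: 0% = median of test compound wells and 100% = reference inhibitor wells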
GPR151 ag – activators of human GPR151; PathHunter beta-arrestin GPR151 cells, luminescence; activation, % at 11.2 µM; 650,000 compounds, 1% hits; AID 1508602; in the data active = activation above about 4.9%;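 note: 0% = median of compound wells and 100% = cells with positive control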
MITF inh – blocks human microphthalmia-associated transcription factor | inhibition, % at 2.6 µM | 650,000 compounds, 0.91% hits | O75030 | AlphaScreen MITF homodimerization, bead proximity signal | AID 1259374; in the data active = inhibition above about 50%;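 note: 0% = vehicle wells with protein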
Target sequence (O75030 whole entry, looked up): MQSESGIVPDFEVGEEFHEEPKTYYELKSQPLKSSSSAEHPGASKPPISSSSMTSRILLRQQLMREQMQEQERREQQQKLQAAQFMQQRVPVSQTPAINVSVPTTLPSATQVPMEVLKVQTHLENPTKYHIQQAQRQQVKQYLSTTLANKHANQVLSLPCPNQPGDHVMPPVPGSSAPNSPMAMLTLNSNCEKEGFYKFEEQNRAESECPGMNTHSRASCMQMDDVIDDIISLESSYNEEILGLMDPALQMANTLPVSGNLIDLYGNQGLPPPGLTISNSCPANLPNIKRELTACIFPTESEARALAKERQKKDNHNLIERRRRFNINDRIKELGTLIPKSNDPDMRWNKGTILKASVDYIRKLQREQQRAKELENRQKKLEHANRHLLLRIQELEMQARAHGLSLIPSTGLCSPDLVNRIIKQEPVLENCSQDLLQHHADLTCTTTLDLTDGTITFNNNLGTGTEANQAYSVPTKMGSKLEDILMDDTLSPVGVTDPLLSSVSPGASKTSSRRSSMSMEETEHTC
MITF confirm – confirmation of human MITF inhibitors; shares compounds with MITF inh; AlphaScreen MITF homodimerization, biotin/His-MITF beads; inhibition, % at 2.6 µM; 4,700 compounds, 16% hits;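 active = inhibition above a cutoff derived from the DMSO control wells, cut at about 28% in these data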;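 note: 0% = MITF dimer wells with DMSO only; inhibitors lower the bead chemiluminescence by keeping MITF from dimerizing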
AS interf DR – AlphaScreen optical interference, dose response counter-screen | AID 1259373 | 480 compounds, 6% hits | IC50, µM | AlphaScreen optical interference counterscreen, cell-free | shares compounds with MITF inh; call rule not given here
AlphaScreen intf2 – optically interferes with AlphaScreen signal. LysRS AlphaScreen counterscreen, signal interference, triplicate. inhibition, % at 2.6 µM. 4,700 compounds, 7.6% hits. AID 1259376. shares compounds with MITF inh;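 active = inhibition above a cutoff derived from the DMSO control wells, cut at about 30% in these data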
An asterisk follows results filed as active.

What do the screens show for `CCSCCOC(=O)C1=C(C)NC2=C(C(=O)CCC2)C1c1ccc(OC)c(O)c1` (stereo not given)?
FBW7 activator: 0.3; TEAD-YAP block: 10.8; GPR151 ag: -1.3; MITF inh: -0.1

Results for O=C(N/N=C/C=C/c1ccc([N+](=O)[O-])o1)c1cccc(O)c1 ?
FBW7 activator: 0.1; TEAD-YAP block: 7.3; GPR151 ag: -0.3; MITF inh: 22.3

How did CCOc1ccccc1OCCCN1CCNCC1 do in these assays?
FBW7 activator: -0.1; TEAD-YAP block: -5.4; GPR151 ag: 0.3; MITF inh: -8.2

How did CCC1CN(C(=O)c2ccncc2)Cc2ccc(Cl)cc2O1 (stereo not given) do in these assays?
FBW7 activator: 0.2; TEAD-YAP block: -4.6; GPR151 ag: -0.7; MITF inh: 18.1

What do the screens show for `COc1ccc(S(=O)(=O)N2CCC(N3CCN(C)CC3)CC2)cc1`?
FBW7 activator: 0.0; TEAD-YAP block: 5.0; GPR151 ag: -0.7; MITF inh: 73.3*; MITF confirm: 1.8; AlphaScreen intf2: 6.1

How did C/C(=N\N1CCOCC1)c1c(C(F)(F)F)[nH]n(-c2nc3ccccc3s2)c1=O do in these assays?
FBW7 activator: 0.7; TEAD-YAP block: -1.5; GPR151 ag: -1.2; MITF inh: 12.9

Results for CCCN(Cc1cccc([N+](=O)[O-])c1)CC1CC1 ?
FBW7 activator: 0.7; TEAD-YAP block: 3.8; GPR151 ag: -0.1; MITF inh: 53.5*; MITF confirm: -91.4; AlphaScreen intf2: -3.5

How did CC1(C)C(=O)NCCN1C(=O)C1CCN(S(=O)(=O)c2ccc(F)cc2)CC1 do in these assays?
FBW7 activator: 0.2; TEAD-YAP block: -0.2; GPR151 ag: -0.8; MITF inh: 68.5*; MITF confirm: -7.7; AlphaScreen intf2: -5.1

Results for CCCCOC(=O)C1=C(C)NC(=O)NC1c1cc(OC)c(O)c([N+](=O)[O-])c1 (stereo not given) ?
FBW7 activator: 0.5; TEAD-YAP block: -3.0; GPR151 ag: 1.0; MITF inh: 30.7

How did CCC(Sc1nc2cc(OC)c(OC)cc2c2nc(C)nn12)C(=O)NCc1ccco1 (stereo not given) do in these assays?
FBW7 activator: -0.1; TEAD-YAP block: -3.8; GPR151 ag: -0.1; MITF inh: 1.6

What do the screens show for `Fc1ccc(-c2ccc(SCc3cccnc3)nn2)cc1`?
FBW7 activator: 0.3; TEAD-YAP block: -59.4; GPR151 ag: -0.9; MITF inh: 4.3

How did CC(=O)c1cccc(Nc2nc(-c3ccc(C)cc3)nc3ccccc23)c1 do in these assays?
FBW7 activator: 0.1; TEAD-YAP block: 0.8; GPR151 ag: 1.7; MITF inh: -0.2

How did CCN1CCN(CCCOc2ccccc2[N+](=O)[O-])CC1 do in these assays?
FBW7 activator: 0.1; TEAD-YAP block: 1.9; GPR151 ag: 0.3; MITF inh: 73.5*; MITF confirm: 9.2; AlphaScreen intf2: 11.5

How did O=c1oc2c(Br)cc(Br)c(O)c2s1 do in these assays?
FBW7 activator: -0.7; TEAD-YAP block: -10.7; GPR151 ag: 0.9; MITF inh: 8.2

What do the screens show for `CC(C)Cn1c(SCC(=O)Nc2nccs2)nnc1-c1ccccc1`?
FBW7 activator: 0.3; TEAD-YAP block: -0.7; GPR151 ag: -1.3; MITF inh: 20.8

How did CSCc1nc2sc(C(=O)NCCOc3ccc(C)cc3)c(C)c2c(=O)[nH]1 do in these assays?
FBW7 activator: 0.1; TEAD-YAP block: -3.4; GPR151 ag: -1.1; MITF inh: 18.4

What do the screens show for `OC(CNCC(c1ccco1)N1CCCC1)COCc1ccccc1Cl` (stereo not given)?
FBW7 activator: 0.0; TEAD-YAP block: 11.8; GPR151 ag: 0.2; MITF inh: 60.7*; MITF confirm: -11.0; AlphaScreen intf2: 0.8

How did CC(C)n1cnc2c(NC3CCN(Cc4ccccc4)CC3)nc(Nc3ccccn3)nc21 do in these assays?
FBW7 activator: 0.0; TEAD-YAP block: 30.3; GPR151 ag: -0.5; MITF inh: 13.4

Results for O=C(c1ccc2c(c1)OCCO2)N1CCCCC1c1nc2ccccc2[nH]1 (stereo not given) ?
FBW7 activator: -0.1; TEAD-YAP block: 1.4; GPR151 ag: 0.8; MITF inh: 10.5

What do the screens show for `O=C(CNCCN1CCOCC1)Nc1ccc(N2CCCC2)cc1`?
FBW7 activator: -0.1; TEAD-YAP block: 5.8; GPR151 ag: 1.9; MITF inh: 73.2*; MITF confirm: 28.7*; AlphaScreen intf2: 59.6*

What do the screens show for `Cc1ccccc1CN1CCN(Cc2ccccc2C(F)(F)F)CC1`?
FBW7 activator: 0.5; TEAD-YAP block: 0.3; GPR151 ag: -1.5; MITF inh: 79.9*; MITF confirm: -1.9; AlphaScreen intf2: 13.3

How did O=C(O)c1cc([N+](=O)[O-])cc2c1-c1c(cc([N+](=O)[O-])cc1[N+](=O)[O-])/C2=C/c1ccco1 do in these assays?
FBW7 activator: -1.8; TEAD-YAP block: 3.4; GPR151 ag: 0.4; MITF inh: 62.0*; MITF confirm: 67.6*; AS interf DR: >6.48; AlphaScreen intf2: 22.4

How did COCCNCCOCCOc1c(C)cc(C)cc1Cl do in these assays?
FBW7 activator: -0.1; TEAD-YAP block: 5.8; GPR151 ag: -0.4; MITF inh: 53.4*; MITF confirm: 3.6; AlphaScreen intf2: 12.3

What do the screens show for `CCOC(=O)C1=CN(Cc2ccc(OC)c(OC)c2)C=C(C(=O)OCC)C1c1cc2c(cc1Br)OCO2`?
FBW7 activator: 0.1; TEAD-YAP block: -13.4; GPR151 ag: 0.5; MITF inh: -4.9

What do the screens show for `CC(C)(C)c1ccccc1OCCCN1CCNCC1`?
FBW7 activator: -0.3; TEAD-YAP block: -15.3; GPR151 ag: -0.6; MITF inh: 59.8*; MITF confirm: 3.2; AlphaScreen intf2: 3.8

Results for COc1cc(C(=O)Nc2ccccc2C(N)=O)cc(OC)c1OC ?
FBW7 activator: 0.0; TEAD-YAP block: -7.4; GPR151 ag: 0.5; MITF inh: -1.7

Results for Cn1cccc1CN1CCN(C(=O)c2ccccc2F)CC1 ?
FBW7 activator: -0.2; TEAD-YAP block: 7.5; GPR151 ag: -0.4; MITF inh: 54.0*; MITF confirm: 11.4; AlphaScreen intf2: 17.1

How did COc1ccc(-c2nc3cnccn3c2NC2CCCC2)cc1CN1CCOCC1 do in these assays?
FBW7 activator: 0.0; TEAD-YAP block: -6.2; GPR151 ag: 1.6; MITF inh: 6.8

Results for O=C(COc1ccccc1[N+](=O)[O-])N/N=C\C=N\NC(=O)COc1ccccc1[N+](=O)[O-] ?
FBW7 activator: -0.1; TEAD-YAP block: 3.1; GPR151 ag: -0.5; MITF inh: 7.0

What do the screens show for `CCOc1ccc(-c2nocc2C#N)cc1`?
FBW7 activator: -0.1; TEAD-YAP block: -13.2; GPR151 ag: 0.0; MITF inh: 5.0

Results for COCCNCCOc1cc(C)ccc1C(C)(C)C ?
FBW7 activator: 0.2; TEAD-YAP block: 10.3; GPR151 ag: -1.2; MITF inh: 51.0*; MITF confirm: -14.2; AlphaScreen intf2: -6.9

High-throughput results deposited in PubChem by The Scripps Research Institute Molecular Screening Center.
